# Assay results published in PubChem BioAssay (Tox21).
# Where “and” joins values, the source holds several entries; their conditions need not be identical. Equal values may be shown once. Records with an inconclusive call do not appear. Where a call stands in place of a potency, no number is given. Values without a mark were called inactive. Calls of active or inactive are those of the source. Calls come from the whole dose curve; as a rule, active = well fitted cell-killing curve with a large enough effect in the repeat runs; inconclusive = weak or mixed curves; inactive = no such curve, though single readings can be large or run the other way.
# Test: qHTS assay to identify small molecule antagonists of the peroxisome proliferator-activated receptor delta (PPARd) signaling pathway - cell viability counter screen (AID 743213); note: nearly all actives have a fitted effect of over 50% in size
# Conditions: PPARd-bla HEK293H viability, CellTiter-Glo luminescence, 17 h; series mostly up to 62 µM
# Source text: U.S. Tox21 Program National Center for Advancing Translational Sciences [NCATS] NIH Chemical Genomics Center [NCGC] U.S. Environmental Protection Agency [EPA] National Institutes of Environmental Health Sciences [NIEHS] National Toxicology Program [NTP] U.S. Food and Drug Administration [FDA] Tox21 Assay Overview: The peroxisome proliferator-activated receptors (PPARs) are lipid-activated transcription factors of the nuclear receptor superfamily with three distinct subtypes namely PPAR alpha, PPAR delta (PPARd) and PPAR gamma. All these subtypes heterodimerizes with Retinoid X receptor (RXR) and have different physiological functions. […] To identify the compounds that inhibit PPAR-delta signaling, GeneBLAzer PPAR delta UAS-bla HEK293H cell line (Invitrogen, Carlsbad, CA, USA) containing a beta-lactamase reporter gene under the control of an Upstream Activator Sequence (UAS) was used to screen the Tox21 compound library. The cytotoxicity of the Tox21 compound library against the PPARd-bla cell line was tested in parallel by measuring the cell viability using CellTiter-Glo assay (Promega, Madison, WI) in the same wells.
# Tox21 Assay Protocol Summary: PPARd-bla cells were dispensed at 3000 cells/5uL/well in 1536-well black wall/clear bottom plates using a Multidrop Combi (Thermo Fisher Scientific, Waltham, MA) dispenser. After the assay plates were incubated at 37 C and 5% CO2 for 5 h, 23 nL of compounds dissolved in DMSO, positive controls or DMSO only was transferred to the assay plate by a Pintool station (Kalypsys, San Diego, CA), followed by addition of 1ul L165041 (300 nM, final concentration in the wells). The assay plates were incubated at 37 C for 17 h, and then 1 uL of LiveBLAzerTM B/G FRET substrate was added using a Bioraptr Flying Reagent Dispenser (FRD) workstation (Beckman Coulter, Indianapolis, IN, USA). The assay plates were incubated at room temperature for 2 h and fluorescence intensity was measured by an Envision plate reader (PerkinElmer, Shelton, CT). For cell viability readout that measures cytotoxicity, 3 ul/well of CellTiter-Glo reagent was added into the assay plates using a Bioraptr FRD. After 30 min incubation at room temperature, the luminescence intensity in the plates was measured using a ViewLux plate reader (PerkinElmer).
# Potency is the fitted concentration of half-maximal effect.
Structure (SMILES),Potency,"viability change, negative = cytotoxic"
Cc1ccc(C(C)C)cc1,inactive,
C=C1C[C@]23C[C@@]1(O)CC[C@H]2[C@@]12C=C[C@H](O)[C@@](C)(C(=O)O1)[C@H]2[C@@H]3C(=O)O,inactive,
C=C(C)CC(C)(C)C,inactive,
Cc1ccc(Cl)cc1,inactive,
Cc1cc(C)c(O)c(C)c1,inactive,
NC1CCCCC1N (stereo not given),inactive,
Cc1cc(C)cc(O)c1,inactive,
OC1CCCCC1,inactive,
CC[N+](CC)(CC(=O)Nc1c(C)cccc1C)Cc1ccccc1,inactive,
Nc1cccc(N)n1,inactive,
CC1=CC(=O)CC(C)(C)C1,inactive,
C1CCCNCC1,inactive,
COC(=O)/C=C\C(=O)OC,inactive,
CS(=O)(=O)c1ccc(Cl)cc1,inactive,
CC(COCC(C)OC(=O)c1ccccc1)OC(=O)c1ccccc1 (stereo not given),inactive,
Cc1ccncc1,inactive,
COCN(COC)c1nc(N(COC)COC)nc(N(COC)COC)n1,inactive,
Cc1ccccc1Cl,inactive,
CCCCCCC(=O)O,inactive,
OC[C@H]1O[C@@H](Oc2ccc(O)cc2)[C@H](O)[C@@H](O)[C@@H]1O,inactive,

Structure (SMILES),Potency,"viability change, negative = cytotoxic"
CC/C(C)=N/O,inactive,
NCCNCCNCCN,inactive,
O=C1CCCCCCCCCCC1,inactive,
COc1c2ccoc2cc2oc(=O)ccc12,inactive,
NC(=O)c1ncn([C@@H]2O[C@H](CO)[C@@H](O)[C@H]2O)n1,inactive,
CC(=O)CC(=O)N(C)C,inactive,
CC(CN1c2ccccc2Sc2ccccc21)N(C)C (stereo not given),49.5 µM (active) and 24.5 µM (active),
CCCCCCCCCCCC(=O)N(C)CC(=O)O,,-8.19% [at 6.26 µM]
NC(=O)NC(N)=O,inactive,
COc1ccccc1[N+](=O)[O-],inactive,
O=C1C(N(CO)C(=O)NCO)N(CO)C(=O)N1CO (stereo not given),inactive,
OCC(CO)(CO)CO,inactive,
CCOC(=O)CC(=O)OCC,inactive,
COc1ccc(N)c(OC)c1,inactive,
CN=C(NC#N)NCCSCc1nc[nH]c1C,inactive,
NC(N)=S,inactive,
OCc1ccc(Cl)cc1Cl,inactive,
COc1cc(NC(=O)CC(C)=O)c(OC)cc1Cl,inactive,
CCc1cccc(O)c1,inactive,
C=C(CC(=O)O)C(=O)O,inactive,
